Data as given in the supplement of paper PMC3898565.
± gives the uncertainty stated by the source.

test system: U87; test: cell viability relative to vehicle control; higher = less growth inhibition (less active); details: 10 µM; 72 h
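Also: viable cell number estimated from Alamar Blue fluorescence read at 560/90, part of a single-dose primary screen of an FDA-approved drug library.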

SMILES | cell viability [%]
CC(=O)Nc1ccc(CC(=O)O)cc1 | 100 ± 1.1
C[C@]12CCC(=O)C=C1CC[C@@H]1[C@@H]2CC[C@@]2(C)[C@H]1CC[C@]2(O)C(=O)CO | 103.8 ± 0.18
CC(C)c1ccc2oc3nc(N)c(C(=O)O)cc3c(=O)c2c1 | 107 ± 1.8
O=C(O)/C=C/c1ccc(Cn2ccnc2)cc1 [ozagrel] | 104 ± 1.2
CC(C)(O)c1ccccc1CC[C@@H](SCC1(CC(=O)O)CC1)c1cccc(/C=C/c2ccc3ccc(Cl)cc3n2)c1 | 101.8 ± 0.94
COCC1=C(C(=O)OC(C)OC(=O)OC(C)C)N2C(=O)[C@@H](NC(=O)/C(=N\OC)c3csc(N)n3)[C@H]2SC1 (some centres undefined) | 106 ± 1.6
CC(C)c1ccc2c(c1)c(SC(C)(C)C)c(CC(C)(C)C(=O)O)n2Cc1ccc(Cl)cc1 | 99 ± 1.3
CNCCCCOc1ccccc1Cc1ccccc1 [Bifemelane] | 96.1 ± 9.1
CCN(CC)CC1CCCCN1CC(=O)N1c2ccccc2C(=O)Nc2cccnc21 (centres undefined) | 110 ± 1.9
O=C(CCCN1CCC(O)(c2ccc(Cl)cc2)CC1)c1ccc(F)cc1 [Haloperidol] | 107.5 ± 0.44
CNC(=C[N+](=O)[O-])NCCSCc1csc(CN(C)C)n1 | 99.1 ± 1.3
CO[C@@H]1[C@@H](O[C@@H]2O[C@H](C)[C@@H](O[C@H]3C[C@@](C)(O)[C@@H](OC(=O)CC(C)C)[C@H](C)O3)[C@H](N(C)C)[C@H]2O)[C@@H](CC=O)C[C@@H](C)[C@@H](O)/C=C/C=C/C[C@@H](C)OC(=O)C[C@H]1O | 102 ± 2.2
CN(C)CCC[C@@]1(c2ccc(F)cc2)OCc2cc(C#N)ccc21 | 103 ± 1.9
COc1cc(N)c(Cl)cc1C(=O)NC1CCN(CCCOc2ccc(F)cc2)CC1OC (centres undefined) [Cisapride] | 103.5 ± 0.4
